Measured values as given in PubChem BioAssay (NCATS).
Records with an inconclusive call do not appear. Where a call stands in place of a potency, no number is given. Active and inactive are the calls of the source. Calls come from the whole dose curve; as a rule, active = well fitted inhibition curve with a large enough effect; inconclusive = small, poorly fitted or top-dose-only effect; inactive = flat fitted curve, though single readings scatter.

These molecules were tested on W2 (assay: qHTS profiling for inhibitors of Plasmodium falciparum proliferation (AID 504749; note: nearly all actives have a fitted effect of over 60% in size)). Conditions: P. falciparum in erythrocytes, SYBR Green DNA, 72 h; series mostly up to 28.7 µM.
Text: NIH National Institute of Allergy and Infectious Diseases [NIAID] NIH Chemical Genomics Center [NCGC] MLPCN Grant: None Assay Provider: Xinzhuan Su, NIAID NCGC Assay Overview: Plasmodium falciparum is a virulent malarial parasite that kills 1-2 million people worldwide each year. Transmitted by mosquitoes, the sporozoite form of the parasite enters the blood stream to infect hepatocytes, where they become merozoites that infect red blood cells (erythrocytes). Within erythrocytes, merozoites begin a […] cycle of growth and division, after which the parasite is released to infect new red blood cells. Gametocytes, which form within erythrocytes as well, circulate in the bloodstream and are ingested by the mosquito, thereby completing the life cycle. To profile malarial isolates for differential chemical responses and to identify inhibitors of malarial growth, an assay that measures P. falciparum growth and replication within erythrocytes was employed. This assay uses a DNA binding fluorescent dye (SYBR Green) to detect parasite DNA following cell lysis. Because mature erythrocytes lack DNA, only Plasmodium-derived DNA is detected.
NCGC Assay Protocol Summary: The SYBR Green viability assay was adapted from a method described previously (Plouffe et al., 2008). For screening 3 ul culture medium was dispensed into 1536 well black clear bottom plates (Aurora Biotechnologies) using a Multidrop Combi (Thermo Fisher Scientific Inc.), 23 nL compounds in DMSO were added by a pin tool (Kalypsys), and 5 ul of erythrocytes infected with P. falciparum (0.3% parasitemia, 2.5% hematocrit final concentration) were added. The plates were incubated at 37 C in a humidified incubator in 5% CO2 for 72 h, and 2 ul lysis buffer (20 mM Tris HCl, 10 mM EDTA, 0.16% saponin, 1.6% triton X, 10X SYBR Green I supplied as 10,000X […] by Invitrogen) was added to each well. The plates were mixed for 25 sec with gentle shaking and incubated overnight at room temperature in the dark. The following morning, fluorescence intensity at 485(14) nm excitation and 535(25) nm emission wavelengths was measured on an EnVision (Perkin Elmer) plate reader. Plate reads were normalized relative to the control inhibitor (0.29 uM artemisinin) and vehicle (DMSO) wells present on each plate and then corrected by an algorithm using vehicle-only control plates at the beginning and end of the compound plate stack.
Potency is the fitted concentration of half-maximal effect.

Compound | Potency
CC(=O)[C@H]1CC[C@H]2C3CC=C4C[C@@H](O)CC[C@]4(C)C3CC[C@]12C (stereo not given in full) | inactive
C[C@@H](C(=O)O)c1ccc(-c2ccccc2)c(F)c1 | inactive
CC(C)(O)c1ccccc1CC[C@H](SCC1(CC(=O)O)CC1)c1cccc(/C=C/c2ccc3ccc(Cl)cc3n2)c1 | inactive
O=C(CC1NCCC[C@H]1O)Cn1cnc2cc(Br)c(Cl)cc2c1=O (stereo not given in full) | 0.675 µM (active)
O=C1c2cccc3c2[C@@H](CCC3)CN1[C@@H]1CN2CCC1CC2 | 6.75 µM (active)
COC(=O)[C@@H]1[C@@H]2C[C@H]3c4[nH]c5ccccc5c4CCN3C[C@@H]2CC[C@@H]1O | inactive
C/C=C1\C2C=C(C)CC1(N)c1ccc(=O)[nH]c1C2 (stereo not given) | inactive
CCCCC(=O)N(Cc1ccc(-c2ccccc2-c2nn[nH]n2)cc1)C(C(=O)O)C(C)C (stereo not given) | 15.1 µM (active)
CN1CCN(CCC=C2c3ccccc3Sc3ccc(S(=O)(=O)N(C)C)cc32)CC1 | 6.01 µM (active)
CC(C)C[C@@H](NC(=O)[C@H](Cc1ccccc1)NC(=O)c1cnccn1)B(O)O | 0.0757 µM (active)
